# High-throughput results: PubChem BioAssay, several laboratories
# Hits are enriched below; roughly 2% of the tested compounds scored in any of these assays.
# DAGLB inhibitor = DAGLB lipase inhibitors, primary screen, biochemical, fluorescence, HTS | HEK293T DAGLB membrane lysate, EnzChek fluorogenic substrate | inhibition, % at 5.17 µM | 0.059% of 340,000 active; in the data active = inhibition above about 34%;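 also: 0% = enzyme with vehicle and 100% = wells lacking enzyme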
# HGIII-sPLA2 inh = human group III sPLA2 inhibitors, primary screen, biochemical, QFRET, BODIPY PC-A2 liposome substrate. 0.56% of 370,000 active. QFRET BODIPY PC-A2 liposome hydrolysis, fluorescence. inhibition, % at 12.2 µM. AID 743126, 2013. Group 3 secretory phospholipase A2 (Homo sapiens), Q9NZ20;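 active = inhibition above mean plus 3 SD of compounds lying within the high and low control bounds, cut at about 19% in these data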;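 also: 0% = median of test compound wells and 100% = no enzyme DMSO wells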
# Target sequence (Q9NZ20 whole entry, looked up): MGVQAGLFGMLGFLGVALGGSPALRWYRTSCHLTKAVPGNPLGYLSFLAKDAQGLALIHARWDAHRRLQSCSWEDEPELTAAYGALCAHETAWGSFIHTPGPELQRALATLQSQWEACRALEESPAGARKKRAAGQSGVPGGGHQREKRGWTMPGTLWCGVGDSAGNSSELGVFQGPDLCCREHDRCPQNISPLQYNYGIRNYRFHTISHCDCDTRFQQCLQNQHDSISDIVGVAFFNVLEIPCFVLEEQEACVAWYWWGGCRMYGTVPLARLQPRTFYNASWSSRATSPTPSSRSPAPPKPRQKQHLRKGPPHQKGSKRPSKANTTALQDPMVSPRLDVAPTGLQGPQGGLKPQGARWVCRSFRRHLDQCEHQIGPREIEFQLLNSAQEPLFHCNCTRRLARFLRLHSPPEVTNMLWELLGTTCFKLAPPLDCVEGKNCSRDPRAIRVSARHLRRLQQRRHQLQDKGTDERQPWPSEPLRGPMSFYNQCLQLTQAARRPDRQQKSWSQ
# ARNT-TACC3 inh = disruptors of ARNT/TACC3 protein interaction, primary screen, biochemical, AlphaScreen, single concentration. 0.66% of 390,000 active. AlphaScreen His-ARNT PAS-B/GST-TACC3 binding, luminescence; TACC3 fragment carries E629A point mutation. inhibition, % at 9.99 µM. AID 623870, 2012. Transforming acidic coiled-coil-containing protein 3 (Homo sapiens), Q9Y6A5;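 active = mean inhibition of replicates at least 50% and at least half of replicates each reaching 50%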;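 also: 0% = complete ARNT plus TACC3 wells and 100% = ARNT alone without TACC3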
# NadD block = inhibitors of S. aureus NadD, primary screen, biochemical, colorimetric, uHTS; Nicotinate-nucleotide adenylyltransferase NadD (Staphylococcus aureus N315); purified NadD enzyme, colorimetric absorbance read-out; inhibition, % at 20 µM; 0.78% of 360,000 active; AID 602399, 2012; in the data active = inhibition above about 26%
# Neddyl block = inhibitors of cullin neddylation, primary screen, biochemical, TR-FRET, uHTS, NAE and Ubc12; NEDD8-conjugating enzyme Ubc12 (Homo sapiens) + NEDD8-activating enzyme E1 regulatory …; inhibition, % at 25 µM; 0.58% of 360,000 active; in the data active = inhibition above about 36%
# Neddyl inh conf = blockade of NEDD8 conjugation to cullin – biochemical, TR-FRET, single concentration, confirmation. shares compounds with Neddyl block. TR-FRET cullin neddylation biochemical assay. calls only at 25 µM. 13% of 1,800 active. AID 652217, 2013; in the data active = inhibition above about 40%;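 also: neddylation substrate is the cullin 1 ring ligase complex with SKP2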
# * = called active by the depositor; i = inactive; nt = not tested or not shown; + = active, no number.
SMILES,DAGLB inhibitor,HGIII-sPLA2 inh,ARNT-TACC3 inh,NadD block,Neddyl block,Neddyl inh conf
C[C@H](CO)N1C[C@H](C)[C@@H](CN(C)C(=O)Nc2ccc(F)cc2)OCCCC[C@H](C)Oc2ccc(NC(=O)Nc3ccc(F)cc3)cc2C1=O,nt,nt,2,nt,nt,nt
O=S1(=O)c2cccc3cccc(c23)N1CCBr,-3,-2,2,-4,42*,i
COCCCNC(=S)N(CCCO)Cc1cc2cc3c(cc2[nH]c1=O)OCO3,-1,1,3,3,43*,i
COC/C=C/C1=CC2=CC(=O)C(C)(OC(=O)c3cnc4ccccc4n3)C(=O)C2=CN1Cc1ccc(OC)cc1 (configuration not stated),7,-2,-8,13,-13,nt
Cc1ccc2[nH]c(O)c(N=NC(N)=S)c2c1,2,11,12,1,-34,nt
C/C(=N\NC(=O)c1nc2ccccn2c1C)c1cc2ccccc2o1,1,-3,5,-4,-15,nt
CCC(=O)N/C(N)=N/c1nc(C)c2cc(OC)ccc2n1,1,-5,2,-3,46*,+
COc1cc(OC)cc(C(=O)NC(=S)N2CCCCC2c2cccnc2)c1 (configuration not stated),1,9,10,3,-7,nt
CCCCc1cc(=O)oc2cc(OC3CCCCC3=O)ccc12 (configuration not stated),-2,0,-1,2,39*,i
Cc1ccc2c(c1)COc1c3ccc(C(=O)NCC4CC4)cc3nn1-2,-2,-5,2,0,47*,+
CCCc1c(C)[nH]c2nc3ccccc3n2c1=O,4,-6,-1,-7,46*,i
CC1(OC(=O)CCc2ccccc2)C(=O)C=C2C=C(c3ccc(C#N)cc3)N(C3CC3)C=C2C1=O (configuration not stated),4,-2,-7,5,2,nt
COc1cc2cc(C(=O)N/N=C/c3ccc(F)cc3)[nH]c2cc1OC,-14,-10,12,1,40*,i
COC(=O)C1C(O)=C(C(C)=Nc2cccc3ccccc23)C(=O)CC1(C)C (configuration not stated),0,4,-3,-3,45*,i
O=C(N/N=C/c1c(O)n(-c2ccccc2Cl)c(=O)c2ccccc12)C1COc2ccccc2O1 (configuration not stated),14,nt,-3,16,48*,i
COc1cccc(-c2cc(C(=O)N/N=C/c3ccco3)c3ccccc3n2)c1,-3,-3,0,10,3,nt
CCOC(=O)Cn1nc(-c2ccccc2)c2cnc3ccc(C)cc3c21,-8,-1,-7,-4,42*,i
O=C(Nc1ccc2c(c1)[C@H]1C[C@H](CC(=O)N3CCc4ccccc4C3)O[C@@H](CO)[C@H]1O2)NC1CCCC1,nt,nt,3,nt,nt,nt
C=CCOc1c(CNc2cccc(C(=O)O)c2)cccc1OCC,0,-6,-5,-3,47*,i
O=C(C[C@H]1C=C[C@@H](NS(=O)(=O)c2ccc(F)cc2)[C@H](CO)O1)N1CCN(c2ccccc2)CC1,nt,nt,0,nt,nt,nt
CCOC(=O)N1CCC(c2cc(=O)n3[nH]ccc3n2)CC1,2,-7,2,8,41*,nt
CCN1[C@@H]2c3ccc(-c4ccccc4OC)c(=O)n3C[C@H]1[C@H](CO)[C@H]2C(=O)N[C@@H](C)c1ccccc1,nt,nt,3,nt,nt,nt
CCCC#Cc1ccc([C@H]2[C@H](CO)N3CCCCN(CC4CC4)C[C@@H]23)cc1,nt,nt,7,nt,nt,nt
Cc1nn(C)cc1NC(=O)C[C@@H]1CC[C@H]2[C@@H](COc3ccc(NC(=O)NC(C)C)cc3C(=O)N2C)O1,nt,nt,0,nt,nt,nt
Nc1cc2c(cc1Br)-c1c(C(=O)O)cccc1C2O (configuration not stated),1,12,1,1,39*,i
CO[C@H](CN(C)S(=O)(=O)c1ccc(Cl)cc1)[C@@H](C)CN(C(=O)Nc1ccccc1F)[C@H](C)CO,nt,nt,5,nt,nt,nt
Cc1ccc(S(=O)(=O)/N=C2\C=C(NS(=O)(=O)c3ccccc3)C(=O)c3ccccc32)c(C)c1,19,-13,8,32*,-30,nt
Cc1ccc(-n2nc(C)c3c(C)cc(=O)[nH]c32)cc1,-3,-6,-2,6,44*,i
